# Experimental data taken from publication PMC5540273 (PLoS ONE, 2017).
# How the values were obtained:
# Details in all cases: concentration: 1 μM, replicates: in singlicate; n = 1
# AKT3 = test system: AKT3
# ALK = test system: ALK
# AMPK-alpha1 = test system: T1, AMPK-alpha1
# T1 construct: gene PRKAA1
# AMPK-alpha2 = test system: T2, AMPK-alpha2
# T2 construct: gene PRKAA2
# ANKK1 = test system: ANKK1
# ARK5 = test system: T3, ARK5
# T3 construct: gene NUAK1
# ASK1 = test system: T4, ASK1
# T4 construct: gene MAP3K5
# ASK2 = test system: T5, ASK2
# T5 construct: gene MAP3K6
# AURKA = test system: AURKA
# AURKB = test system: AURKB
# AURKC = test system: AURKC
# AXL = test system: AXL
# BIKE = test system: T6, BIKE
# T6 construct: gene BMP2K
# BLK = test system: BLK
# BMPR1A = test system: BMPR1A
# BMPR1B = test system: BMPR1B
# BMPR2 = test system: BMPR2
# BMX = test system: BMX
# BRAF = test system: BRAF
# BRK = test system: T7, BRK
# T7 construct: gene PTK6
# 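Further: KINOMEscan kinase panel screen.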
Structure (SMILES),%Inh (AKT3) [%],%Inh (ALK) [%],%Inh (AMPK-alpha1) [%],%Inh (AMPK-alpha2) [%],%Inh (ANKK1) [%],%Inh (ARK5) [%],%Inh (ASK1) [%],%Inh (ASK2) [%],%Inh (AURKA) [%],%Inh (AURKB) [%],%Inh (AURKC) [%],%Inh (AXL) [%],%Inh (BIKE) [%],%Inh (BLK) [%],%Inh (BMPR1A) [%],%Inh (BMPR1B) [%],%Inh (BMPR2) [%],%Inh (BMX) [%],%Inh (BRAF) [%],%Inh (BRK) [%]
CNc1nccc(-c2c(-c3ccc(F)cc3)ncn2CCCN2CCOCC2)n1 [SB-222516],14,12,0,9,39,0,9,12,0,11,21,14,0,17,13,0,30,3,6,0
CN1CCC(n2cnc(-c3ccc(F)cc3)c2-c2ccnc(NC3CCNCC3)n2)CC1 [SB-229482],32,22,0,12,0,0,0,0,34,40,0,48,0,10,6,0,1,0,0,0
CC(C)(C)OC(=O)NC1CCCN(c2cc(-c3ccc4c(N)n[nH]c4c3)nc(N)n2)C1 (stereo not drawn) [GSK2286096],0,36,0,0,7,19,0,0,52,66,53,5,10,0,0,0,0,8,16,13
Clc1cc(Nc2ncnc3cc[nH]c23)ccc1OCc1ccccn1,5,0,20,0,20,0,5,0,35,13,0,19,0,0,25,8,17,20,0,4
Cc1ccc(NC(=O)c2cccc(C#N)c2)cc1-c1ccc(C(=O)Nc2ccncc2)cc1 [GSK1398463],0,31,0,15,0,33,3,8,7,12,6,11,24,31,0,0,0,26,29,14
Clc1cccc(-c2nc(Nc3ccncc3)c3ccccc3n2)c1 [GW873004],1,33,30,9,0,0,13,0,0,17,10,0,10,19,21,4,10,43,0,24
Cc1ccc(C)c(NC(=O)NCCNc2ccnc(Nc3ccc(F)cc3)n2)c1 [GSK1379878],0,2,10,0,5,0,0,0,7,0,15,0,20,33,0,0,0,0,0,1
CCc1nc(-c2cccc(N(C)S(=O)(=O)c3ccccc3)c2)c(-c2ccnc(Nc3ccc(N4CCN(C(C)=O)CC4)nc3)n2)s1 [GSK1645895],0,18,0,0,26,16,12,0,19,10,0,0,0,64,0,0,0,15,60,31
COC(=O)c1cccc(NC(=O)NCCNc2ccnc(Nc3ccc(F)cc3)n2)c1 [GSK1379883],0,32,0,18,1,0,0,0,21,0,32,5,22,0,0,0,0,21,0,24
CS(=O)(=O)CCNCc1ccc(-c2ccc3ncnc(Nc4ccc(OCc5ccccc5)c(Cl)c4)c3c2)o1.Cl [GW574783],27,18,9,24,0,18,0,0,0,4,2,42,19,49,0,0,0,19,9,0
O=c1cc(N2CCOCC2)nc2n(Cc3cccc(Cl)c3)ccn12 [GSK2296823],0,32,0,0,22,14,0,0,0,3,1,0,20,9,0,0,0,20,10,7
Cl.Cn1ccc(-c2cccc(Nc3ccnc4cc(-c5nccs5)ccc34)c2)n1 [GW525701],0,28,0,14,8,0,9,0,0,28,0,0,0,15,0,0,16,0,0,5
Cn1ccc2ncnc(Oc3ccc(NC(=O)Nc4cccnc4)c(Cl)c3)c21,0,0,4,9,0,3,5,0,18,47,0,7,0,8,0,0,7,0,0,0
CCn1c(-c2ccncc2)nc2cnccc21 [SB-735216],0,6,0,5,21,8,0,20,7,29,0,24,8,0,4,0,24,17,19,3
CC(=O)Nc1n[nH]c2ncc(-c3ccccc3)cc12 [SB-548492],5,0,10,1,20,0,20,23,16,17,32,21,7,28,30,21,47,13,0,0
N#Cc1ccc(Oc2ccc(Nc3ncnc4cc[nH]c34)cc2Cl)cc1,0,0,17,15,28,10,18,0,11,16,11,22,1,28,18,8,25,13,0,11
CCc1nc(-c2cccc(C)c2)c(-c2ccnc(NC(=O)c3ccccc3)c2)s1,0,27,16,1,0,0,9,0,17,6,0,0,0,16,0,9,8,0,17,0
Nc1nccc2scc(-c3ccc4c(c3)CCN4C(=O)Cc3cc(F)ccc3F)c12 [GSK2587663],0,8,0,11,1,0,6,13,0,8,35,41,10,54,0,0,0,23,3,32
Fc1cccc(COc2ccc(Nc3ncnc4nn5ccccc5c34)cc2Cl)c1 [GW689066],0,26,0,0,0,11,8,0,0,0,6,0,15,57,0,0,4,5,0,0
c1ccc(-c2ccc3c(-c4ccnc(Nc5ccc6c(c5)OCCO6)n4)cnn3n2)cc1 [GW818941],18,0,19,25,4,15,7,0,0,0,26,11,27,12,0,0,12,8,0,9
Cl.Cl.c1ccc(-c2cc3ccncc3cc2OC2CCNCC2)cc1 [GSK1122999],0,23,16,22,0,13,0,4,17,10,28,27,27,41,0,0,0,17,0,8

Structure (SMILES),%Inh (AKT3) [%],%Inh (ALK) [%],%Inh (AMPK-alpha1) [%],%Inh (AMPK-alpha2) [%],%Inh (ANKK1) [%],%Inh (ARK5) [%],%Inh (ASK1) [%],%Inh (ASK2) [%],%Inh (AURKA) [%],%Inh (AURKB) [%],%Inh (AURKC) [%],%Inh (AXL) [%],%Inh (BIKE) [%],%Inh (BLK) [%],%Inh (BMPR1A) [%],%Inh (BMPR1B) [%],%Inh (BMPR2) [%],%Inh (BMX) [%],%Inh (BRAF) [%],%Inh (BRK) [%]
Cn1ccc2ncnc(Nc3ccc(Oc4cccc(Cl)c4)c(Cl)c3)c21,0,0,18,20,0,22,0,11,0,33,0,0,0,14,22,0,29,13,0,17
CN1c2ccc(-c3ccc(C(=O)NCCO)cc3)cc2-c2[nH]ncc2S1(=O)=O,12,44,16,0,0,0,34,3,0,37,9,17,10,26,19,16,0,13,19,0
CC(C)N1CCC(n2cnc(-c3ccc(F)cc3)c2-c2ccnc(N)n2)CC1 [SB-223132],0,12,0,11,0,0,1,0,0,0,51,5,32,2,10,0,0,9,0,5
CSc1ccc(NC2=C(c3ccccc3Cl)C(=O)NC2=O)cc1 [SB-342411],0,0,25,0,20,0,0,0,21,2,13,3,19,0,0,0,5,34,21,14
O=C(Nc1ccccc1F)NC1CCN(c2ccnc(Nc3ccc(F)cc3)n2)C1 (stereo not drawn) [GSK1379722],0,26,2,21,0,12,8,16,0,38,30,0,8,16,0,0,13,7,7,5
CS(=O)(=O)CCNCc1nc(-c2ccc3ncnc(Nc4ccc(OCc5cccc(F)c5)c(Cl)c4)c3c2)cs1.Cl [GW583340],0,0,0,0,0,11,11,0,5,0,0,0,0,25,0,0,0,0,0,0
O=C(NCCCN1CCCC1=O)c1cnc(NCc2cc(Cl)ccc2Cl)nc1NC1CCNCC1,0,21,18,17,0,0,0,0,0,0,0,41,4,0,6,0,0,0,39,0
COc1ccc(NC(=O)c2ccc(-c3cc(-c4nnc(C)o4)ccc3C)cc2)cc1 [GW595885],0,36,0,14,0,0,10,15,0,26,5,0,14,34,0,0,0,10,1,11
O=C(c1ccc(-c2cc(-c3c[nH]nc3-c3ccccn3)ccn2)cc1)N1CCCC1 [GW792479],0,16,0,12,0,0,4,0,0,11,0,0,18,9,0,9,0,12,0,0
C[C@H]1CC[C@@H](C(=O)Nc2ccccc2)CN1c1cc(-c2ccc3c(N)n[nH]c3c2)nc(N)n1 [GSK2283293],0,30,0,13,11,1,0,5,0,6,25,0,23,50,0,0,0,7,0,19
Clc1ccc(-c2cc(-c3c[nH]nc3-c3ccccn3)ccn2)cc1 [GW681251],0,19,2,0,0,4,0,0,4,8,17,0,23,35,0,0,0,10,0,0
Cc1cccc(-c2nc(Nc3ccc4[nH]nnc4c3)c3ccccc3n2)n1 [GW867587],0,2,0,0,0,0,0,0,0,0,0,0,0,3,0,0,8,0,0,0
O=C(Nc1ccccc1)Nc1ccc(Oc2ccc3nccn3n2)cc1,10,0,25,0,0,0,8,0,0,68,16,0,0,13,18,6,0,8,0,0
Fc1ccc(-c2ncn(CCCNCc3ccccc3)c2-c2ccncc2)cc1,0,0,22,0,0,0,11,1,19,8,0,18,0,7,13,24,16,7,16,3
O=C(CCO)NCCn1ccc2ncnc(Nc3ccc(Oc4cccc(C(F)(F)F)c4)c(Cl)c3)c21,0,0,0,0,0,0,0,0,0,0,0,0,0,0,0,0,0,0,0,13
COC(=O)c1c(-c2ccccc2)c2cc(Cl)ccc2c(=O)n1Cc1ccc(S(C)(=O)=O)cc1,0,8,7,0,0,19,6,6,4,12,0,0,0,0,0,5,0,17,65,7
Nc1nc(-c2ccc3c(N)n[nH]c3c2)cc(N2CCCCC2)n1 [GSK2228768],0,14,0,0,3,0,0,9,0,14,23,0,56,4,0,0,0,0,0,0
Nc1nc(-c2cccnc2)c(-c2ccnc3ccccc23)s1 [GW684083],0,22,23,20,5,0,0,10,0,7,10,7,34,58,0,55,28,34,0,9
Cc1cc(N2CCC(NS(=O)(=O)c3ccc(F)cc3)CC2)nc(Nc2cccc(C#N)c2)n1.O=C(O)C(F)(F)F [GSK1653537],0,7,0,20,3,15,0,3,0,0,18,7,21,25,0,0,0,14,0,21
NC(=O)c1sc(-n2cnc3ccccc32)cc1OCc1ccccc1F [GSK1024306],0,5,6,0,0,31,0,0,0,0,38,0,60,0,0,0,27,6,0,14
O=C(Nc1n[nH]c2nc(-c3ccco3)c(Br)cc12)c1ccc(CN2CCCC2)cc1.O=C(O)[C@H](O)[C@@H](O)C(=O)O [SB-742352],8,0,0,8,0,0,0,0,0,0,0,51,0,0,0,0,0,8,0,0
